Experiment [1] is described as follows: NCI Yeast Anticancer Drug Screen. Data for the rad50 strain (AID 155).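 Further: 0% = growth of vehicle-only cultures of the same strain.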 The conditions noted are these: S. cerevisiae rad50 strain growth inhibition, active compounds read high. A digest of the protocol: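 Genetically altered yeast (DNA repair pathway); compound treatment; growth inhibition vs vehicle ctrl.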
Experiment [2] is described as follows: NCI Yeast Anticancer Drug Screen. Data for the mec2-1 strain (AID 157). The note with it: S. cerevisiae mec2-1 strain, active compounds read high. In outline:
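Strain: mec2-1 (DNA repair/cell cycle alteration). Compound exposure, then growth measured; inhibition expressed relative to vehicle.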

Experiment [3] is described as follows: NCI Yeast Anticancer Drug Screen. Data for the sgs1 mgt1 strain (AID 161).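 Further: 0% = growth of cultures given vehicle only.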 The note with it: S. cerevisiae sgs1 mgt1 strain, active compounds read high. A digest of the protocol:
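Read-out: growth inhibition vs vehicle controls. Cells: mutant yeast strain deficient in DNA damage repair.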

Experiment [4] is described as follows: NCI Yeast Anticancer Drug Screen. Data for the cln2 rad14 strain (AID 165).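 Further: 0% = growth equal to vehicle treated cultures.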 The note with it: S. cerevisiae cln2 rad14 strain, active compounds read high. A digest of the protocol:
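Compounds are applied to the cln2 rad14 yeast strain, and growth is then compared with that of vehicle-treated cultures to give inhibition.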

The nature of experiment [5]: NCI Yeast Anticancer Drug Screen. Data for the bub3 strain (AID 167). The conditions noted are these: S. cerevisiae bub3 mutant strain, active compounds read high. A digest of the protocol: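 Yeast carrying a defined mutation is treated with each compound, and growth is compared with that of vehicle-exposed cells to give inhibition.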
The nature of experiment [6]: NCI Yeast Anticancer Drug Screen. Data for the mlh1 rad18 strain (AID 175). The note with it: S. cerevisiae mlh1 rad18 strain growth inhibition, active compounds read high. A digest of the protocol: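 Read-out is yeast growth inhibition, calculated against vehicle-only controls. The compound was applied to a strain engineered with DNA damage repair alterations.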
Setting [7] is: at 5.0 µM (retest, dose inferred, filed as 0.5).
[8] abbreviates: at 50.0 µM (retest, dose inferred, filed as 5.0).

Structures are written as SMILES. The panel holds about 79,000 compounds, 15% with a hit somewhere; the sample as a whole holds those more often. Unmarked numbers belong to inactive results. Active and inactive are the calls of the source. No stated cut-off is given here; in the data, active means growth inhibition above about 70%; inactive means the rest.

Regarding `O[C@H]1c2cccn2-c2ccccc2S[C@H]1c1ccccc1`, the growth inhibition in experiment [1] (setting [7]) was 12%; in experiment [1] (setting [8]), 99% (active); in experiment [1] (at 50.0 µM) it was 98.8% (active); in experiment [2] (setting [7]), -6%; in experiment [2] (setting [8]), 99% (active); in experiment [2] (at 50.0 µM) it was 98.8% (active). For the same compound, the growth inhibition in experiment [3] (setting [7]) is 3%; in experiment [3] (setting [8]), 97% (active); in experiment [3] (at 50.0 µM) it was 98.8% (active); in experiment [4] (setting [7]), 6%; in experiment [4] (setting [8]) it was 99% (active); in experiment [4] (at 50.0 µM), 98.8% (active). The growth inhibition is 10% in experiment [5] (setting [7]); 98% (active) in experiment [5] (setting [8]); 98.5% (active) in experiment [5] (at 50.0 µM); -4% in experiment [6] (setting [7]); 99% (active) in experiment [6] (setting [8]); 99% (active) in experiment [6] (at 50.0 µM).

In the case of `COC1/C=C/OC2(C)Oc3c(C)c(O)c4c5c(cc(O)c4c3C2=O)N=C(O5)/C(C)=C\C=C\C(C)C(O)C(C)C(O)C(C)C(OC(C)=O)C1C` (stereo not given), the growth inhibition is 5% in experiment [1] (setting [7]); 99% (active) in experiment [1] (setting [8]); 55.2% in experiment [1] (at 50.0 µM); -71% in experiment [2] (setting [7]); 99% (active) in experiment [2] (setting [8]); 60% in experiment [2] (at 50.0 µM). The growth inhibition is -60% in experiment [3] (setting [7]); 96% (active) in experiment [3] (setting [8]); 53.6% in experiment [3] (at 50.0 µM); 28% in experiment [4] (setting [7]); 99% (active) in experiment [4] (setting [8]); 53.5% in experiment [4] (at 50.0 µM). For the same compound, the growth inhibition in experiment [5] (setting [7]) was 3%; in experiment [5] (setting [8]), 99% (active); in experiment [5] (at 50.0 µM), 48.5%; in experiment [6] (setting [7]), 4%; in experiment [6] (setting [8]), 98% (active); in experiment [6] (at 50.0 µM), 60.6%.

`COc1nc(N)c(N=O)c(OCc2ccccc2)n1`: the growth inhibition in experiment [1] (setting [7]) is 83% (active); in experiment [1] (setting [8]), 97% (active); in experiment [1] (at 50.0 µM), 89% (active); in experiment [2] (setting [7]), 99% (active); in experiment [2] (setting [8]) it was 98% (active); in experiment [2] (at 50.0 µM), 92.6% (active). Besides, the growth inhibition in experiment [3] (setting [7]) was 62%; in experiment [3] (setting [8]) it was 57%; in experiment [3] (at 50.0 µM) it was 91.4% (active); in experiment [4] (setting [7]), 55%; in experiment [4] (setting [8]), 98% (active); in experiment [4] (at 50.0 µM) it was 89.8% (active). Further, the growth inhibition in experiment [5] (setting [7]) is 97% (active); in experiment [5] (setting [8]) it was 98% (active); in experiment [5] (at 50.0 µM), 91.6% (active); in experiment [6] (setting [7]), 99% (active); in experiment [6] (setting [8]), 97% (active); in experiment [6] (at 50.0 µM), 89.3% (active).

For `O=C1CCCC1CN1CCOCC1` (stereo not given), the growth inhibition is 5% in experiment [1] (setting [7]); 97% (active) in experiment [1] (setting [8]); 75% (active) in experiment [1] (at 50.0 µM); -21% in experiment [2] (setting [7]); 97% (active) in experiment [2] (setting [8]); 75.7% (active) in experiment [2] (at 50.0 µM). Besides, the growth inhibition in experiment [3] (setting [7]) was -32%; in experiment [3] (setting [8]), 75% (active); in experiment [3] (at 50.0 µM) it was 82% (active); in experiment [4] (setting [7]) it was 6%; in experiment [4] (setting [8]), 66%; in experiment [4] (at 50.0 µM) it was 64.4%. Also, the growth inhibition is -20% in experiment [5] (setting [7]); 96% (active) in experiment [5] (setting [8]); 84.5% (active) in experiment [5] (at 50.0 µM); -6% in experiment [6] (setting [7]); 99% (active) in experiment [6] (setting [8]); 83.5% (active) in experiment [6] (at 50.0 µM).

Turning to `O=C(O)c1c(Cl)c(Cl)c(Cl)c(Cl)c1-c1c2ccc(=O)cc-2oc2cc(O)ccc12`, the growth inhibition in experiment [1] (setting [7]) was 54%; in experiment [1] (setting [8]), 97% (active); in experiment [1] (at 50.0 µM) it was 86.7% (active); in experiment [2] (setting [7]), 45%; in experiment [2] (setting [8]), 99% (active); in experiment [2] (at 50.0 µM), 92% (active). Further, the growth inhibition in experiment [3] (setting [7]) was 61%; in experiment [3] (setting [8]), 99% (active); in experiment [3] (at 50.0 µM), 90.5% (active); in experiment [4] (setting [7]), 57%; in experiment [4] (setting [8]), 98% (active); in experiment [4] (at 50.0 µM), 91.2% (active). In addition, the growth inhibition in experiment [5] (setting [7]) is 57%; in experiment [5] (setting [8]) it was 99% (active); in experiment [5] (at 50.0 µM), 90.1% (active); in experiment [6] (setting [7]) it was 67%; in experiment [6] (setting [8]), 98% (active); in experiment [6] (at 50.0 µM) it was 86.2% (active).

Values taken from PubChem BioAssay (NCI).
